The full data set covers some 7,900 targets. This sample favours those with a hit. About 0.6% of all pairs of compound and target were hits.
compound: Cc1cccc(CC(=O)N2CCc3c2ccc(-c2cn(C)c4ncnc(N)c24)c3F)n1; assay: log2 fold change, soluble protein after heating vs DMSO (PISA); higher = thermal stabilisation; K562 cells, 10 uM, 30 min; active = over 0.2 and 3.5 SD of the protein, either way, in both replicates (recomputed)
How it was run: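 K562 cells (2×10^6 cells/mL) were treated with 10 μM compound for 30 min, and aliquots were heated for 3 min over 48°C-58°C. Pooled aliquots were extracted in PBS with 0.5% NP-40 at 4°C, and the supernatant after 21,000xg for 90 min was measured by TMTpro 16plex LC-MS/MS with channel sums equalised. Reported thermal stability, relative to control samples and from duplicates, is a log2 fold change.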

Chain of UniProt Q99798 (Q99798 whole entry, looked up): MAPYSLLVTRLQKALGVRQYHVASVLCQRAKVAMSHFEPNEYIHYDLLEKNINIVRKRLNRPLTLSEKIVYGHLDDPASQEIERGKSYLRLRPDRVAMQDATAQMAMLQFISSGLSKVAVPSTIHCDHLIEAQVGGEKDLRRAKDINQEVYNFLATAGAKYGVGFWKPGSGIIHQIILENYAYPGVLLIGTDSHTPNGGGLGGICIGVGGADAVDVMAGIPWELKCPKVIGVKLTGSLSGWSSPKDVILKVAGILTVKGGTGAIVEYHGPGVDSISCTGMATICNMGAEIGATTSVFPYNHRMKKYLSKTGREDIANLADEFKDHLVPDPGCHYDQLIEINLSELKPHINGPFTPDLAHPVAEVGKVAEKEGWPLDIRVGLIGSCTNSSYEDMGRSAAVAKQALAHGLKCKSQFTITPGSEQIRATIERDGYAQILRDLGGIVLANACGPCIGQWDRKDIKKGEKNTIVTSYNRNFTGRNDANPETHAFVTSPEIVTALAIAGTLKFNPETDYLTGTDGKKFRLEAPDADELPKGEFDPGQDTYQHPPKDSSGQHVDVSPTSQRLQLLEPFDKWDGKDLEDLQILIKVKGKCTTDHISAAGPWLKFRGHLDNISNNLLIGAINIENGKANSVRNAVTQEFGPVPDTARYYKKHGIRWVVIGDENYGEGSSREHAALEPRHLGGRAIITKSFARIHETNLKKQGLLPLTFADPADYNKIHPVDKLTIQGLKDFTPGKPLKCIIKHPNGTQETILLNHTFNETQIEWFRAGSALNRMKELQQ
Chain of UniProt P49748 (P49748 whole entry, looked up): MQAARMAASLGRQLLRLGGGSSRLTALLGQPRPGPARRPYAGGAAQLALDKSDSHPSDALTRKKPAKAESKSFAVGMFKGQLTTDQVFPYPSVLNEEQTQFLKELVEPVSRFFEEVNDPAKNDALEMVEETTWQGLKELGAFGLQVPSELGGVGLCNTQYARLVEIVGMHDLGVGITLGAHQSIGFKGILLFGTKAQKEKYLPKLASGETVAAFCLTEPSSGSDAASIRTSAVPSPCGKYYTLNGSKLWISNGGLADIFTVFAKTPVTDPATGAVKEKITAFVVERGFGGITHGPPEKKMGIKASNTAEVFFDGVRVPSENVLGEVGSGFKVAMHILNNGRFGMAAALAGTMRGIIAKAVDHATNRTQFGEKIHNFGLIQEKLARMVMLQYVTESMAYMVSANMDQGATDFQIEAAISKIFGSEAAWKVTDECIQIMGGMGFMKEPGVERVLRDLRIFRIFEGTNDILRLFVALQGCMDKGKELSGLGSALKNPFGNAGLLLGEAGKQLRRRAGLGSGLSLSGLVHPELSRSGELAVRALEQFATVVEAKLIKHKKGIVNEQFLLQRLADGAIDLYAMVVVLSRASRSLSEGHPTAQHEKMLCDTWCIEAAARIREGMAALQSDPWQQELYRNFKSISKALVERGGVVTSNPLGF
Chain of UniProt Q9Y3D8 (Q9Y3D8 whole entry, looked up): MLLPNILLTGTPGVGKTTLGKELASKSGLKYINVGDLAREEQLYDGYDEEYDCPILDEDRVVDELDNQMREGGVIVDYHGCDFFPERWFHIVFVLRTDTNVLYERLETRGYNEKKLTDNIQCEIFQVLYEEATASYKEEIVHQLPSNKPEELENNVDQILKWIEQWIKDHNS
Chain of UniProt P08243 (P08243 whole entry, looked up): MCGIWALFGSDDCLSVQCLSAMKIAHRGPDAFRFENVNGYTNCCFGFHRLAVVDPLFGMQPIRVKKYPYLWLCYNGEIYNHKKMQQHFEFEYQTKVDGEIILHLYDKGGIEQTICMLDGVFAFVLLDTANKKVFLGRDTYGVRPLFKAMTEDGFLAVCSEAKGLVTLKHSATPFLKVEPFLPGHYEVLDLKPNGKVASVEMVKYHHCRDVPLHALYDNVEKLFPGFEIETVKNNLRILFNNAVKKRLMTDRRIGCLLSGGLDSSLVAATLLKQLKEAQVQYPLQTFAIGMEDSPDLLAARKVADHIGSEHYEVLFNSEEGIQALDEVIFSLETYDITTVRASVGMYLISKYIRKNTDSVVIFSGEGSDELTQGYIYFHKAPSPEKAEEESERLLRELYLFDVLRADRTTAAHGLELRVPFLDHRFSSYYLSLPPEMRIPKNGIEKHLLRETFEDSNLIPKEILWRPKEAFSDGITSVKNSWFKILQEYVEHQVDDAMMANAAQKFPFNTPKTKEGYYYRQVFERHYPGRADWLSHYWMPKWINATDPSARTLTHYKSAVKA
Chain of UniProt Q9Y6E2 (Q9Y6E2 whole entry, looked up): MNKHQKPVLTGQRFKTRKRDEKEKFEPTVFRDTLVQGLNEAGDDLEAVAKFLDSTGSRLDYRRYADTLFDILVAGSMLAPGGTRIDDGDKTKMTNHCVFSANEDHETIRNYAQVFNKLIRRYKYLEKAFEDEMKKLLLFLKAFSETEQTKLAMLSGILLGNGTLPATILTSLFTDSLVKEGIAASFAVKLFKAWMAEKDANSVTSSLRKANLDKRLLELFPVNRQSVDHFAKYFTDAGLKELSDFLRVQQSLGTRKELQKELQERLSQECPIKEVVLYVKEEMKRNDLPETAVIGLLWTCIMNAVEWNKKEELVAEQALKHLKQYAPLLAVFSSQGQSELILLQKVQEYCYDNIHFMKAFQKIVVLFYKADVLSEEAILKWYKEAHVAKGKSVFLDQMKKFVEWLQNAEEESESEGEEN
Chain of UniProt Q92560 (Q92560 whole entry, looked up): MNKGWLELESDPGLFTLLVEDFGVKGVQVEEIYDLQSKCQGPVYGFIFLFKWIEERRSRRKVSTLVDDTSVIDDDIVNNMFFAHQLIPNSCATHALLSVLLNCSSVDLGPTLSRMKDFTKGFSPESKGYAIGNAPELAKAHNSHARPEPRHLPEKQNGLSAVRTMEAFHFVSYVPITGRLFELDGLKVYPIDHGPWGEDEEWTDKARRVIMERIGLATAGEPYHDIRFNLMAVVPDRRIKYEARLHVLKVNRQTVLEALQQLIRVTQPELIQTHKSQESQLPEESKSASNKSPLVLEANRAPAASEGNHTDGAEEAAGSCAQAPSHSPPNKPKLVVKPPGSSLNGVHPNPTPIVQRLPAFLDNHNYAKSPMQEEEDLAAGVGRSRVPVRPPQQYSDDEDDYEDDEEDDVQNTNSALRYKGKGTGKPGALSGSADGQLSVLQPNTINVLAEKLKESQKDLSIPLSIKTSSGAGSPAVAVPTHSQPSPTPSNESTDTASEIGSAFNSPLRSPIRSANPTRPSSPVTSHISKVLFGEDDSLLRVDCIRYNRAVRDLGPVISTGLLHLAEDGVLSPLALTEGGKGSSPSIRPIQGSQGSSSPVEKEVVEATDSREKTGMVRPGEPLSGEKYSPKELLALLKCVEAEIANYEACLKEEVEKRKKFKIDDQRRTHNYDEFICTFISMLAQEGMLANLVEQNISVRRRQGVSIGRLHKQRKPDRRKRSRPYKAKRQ
Chain of UniProt O95870 (O95870 whole entry, looked up): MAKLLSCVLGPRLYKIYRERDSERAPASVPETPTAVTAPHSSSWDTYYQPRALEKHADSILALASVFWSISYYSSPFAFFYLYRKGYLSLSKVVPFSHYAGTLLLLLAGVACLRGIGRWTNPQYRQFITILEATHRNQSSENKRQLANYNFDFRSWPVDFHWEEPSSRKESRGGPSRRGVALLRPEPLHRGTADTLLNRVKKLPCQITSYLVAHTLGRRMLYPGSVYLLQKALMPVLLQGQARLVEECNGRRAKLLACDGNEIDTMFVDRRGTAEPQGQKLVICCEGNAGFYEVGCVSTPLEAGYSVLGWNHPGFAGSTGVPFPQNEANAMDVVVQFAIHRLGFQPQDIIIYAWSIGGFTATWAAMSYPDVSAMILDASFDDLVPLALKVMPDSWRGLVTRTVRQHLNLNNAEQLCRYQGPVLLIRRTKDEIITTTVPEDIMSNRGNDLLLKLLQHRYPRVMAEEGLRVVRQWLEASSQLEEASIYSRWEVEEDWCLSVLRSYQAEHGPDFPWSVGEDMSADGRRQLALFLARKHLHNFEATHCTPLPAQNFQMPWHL
Chain of UniProt Q9P287 (Q9P287 whole entry, looked up): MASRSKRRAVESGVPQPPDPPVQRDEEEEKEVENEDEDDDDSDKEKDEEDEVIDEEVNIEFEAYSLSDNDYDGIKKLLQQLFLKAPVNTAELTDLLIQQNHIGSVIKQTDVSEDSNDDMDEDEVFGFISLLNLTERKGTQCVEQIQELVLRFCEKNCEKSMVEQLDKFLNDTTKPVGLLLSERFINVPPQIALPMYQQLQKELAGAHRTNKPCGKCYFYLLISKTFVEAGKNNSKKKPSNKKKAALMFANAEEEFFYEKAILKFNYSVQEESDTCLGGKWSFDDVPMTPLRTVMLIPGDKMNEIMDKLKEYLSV
Chain of UniProt P31751 (P31751 whole entry, looked up): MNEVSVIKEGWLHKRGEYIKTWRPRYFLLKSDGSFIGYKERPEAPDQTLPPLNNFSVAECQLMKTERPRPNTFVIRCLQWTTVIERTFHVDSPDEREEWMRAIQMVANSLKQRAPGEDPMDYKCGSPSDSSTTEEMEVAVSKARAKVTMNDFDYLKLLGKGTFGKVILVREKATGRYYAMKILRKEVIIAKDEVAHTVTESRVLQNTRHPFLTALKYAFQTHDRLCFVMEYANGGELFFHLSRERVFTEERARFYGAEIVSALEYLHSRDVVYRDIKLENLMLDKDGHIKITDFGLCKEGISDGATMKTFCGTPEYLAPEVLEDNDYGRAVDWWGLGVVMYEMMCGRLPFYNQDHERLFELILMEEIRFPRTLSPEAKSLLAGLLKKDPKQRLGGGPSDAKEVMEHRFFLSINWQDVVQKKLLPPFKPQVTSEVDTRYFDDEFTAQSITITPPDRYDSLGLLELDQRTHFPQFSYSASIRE
Chain of UniProt P56385 (P56385 whole entry, looked up): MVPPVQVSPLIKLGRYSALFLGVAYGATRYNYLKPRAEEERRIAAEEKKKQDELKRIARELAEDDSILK
Chain of UniProt Q9Y2Y0 (Q9Y2Y0 whole entry, looked up): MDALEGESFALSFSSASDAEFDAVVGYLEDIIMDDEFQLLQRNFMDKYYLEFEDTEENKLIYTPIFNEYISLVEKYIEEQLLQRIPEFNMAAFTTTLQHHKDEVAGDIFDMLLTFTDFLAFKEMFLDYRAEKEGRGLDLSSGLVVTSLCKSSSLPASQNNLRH

log2 fold change, inactive:
BZW2 (UniProt Q9Y6E2) 0.073
ALDH6A1 (UniProt Q02252) -0.103
ATAD3B (UniProt Q5T9A4) 0.018
ASNS (UniProt P08243) 0.02
ALG11 (UniProt Q2TAA5) 0.086
AGPAT5 (UniProt Q9NUQ2) 0.021
ALDH9A1 isoform 3 (UniProt P49189) 0.001
ARL2BP (UniProt Q9Y2Y0) 0
ASH2L (UniProt Q9UBL3) -0.013
ACO2 (UniProt Q99798) -0.025
APOB (UniProt P04114) 0.032
AMFR (UniProt Q9UKV5) 0.099
AKT2 (UniProt P31751) 0.049
BCAP29 isoform 2 (UniProt Q9UHQ4) -0.027
ADD3 (UniProt Q9UEY8) -0.008
ATP6V0A1 isoform 3 (UniProt Q93050) 0.153
BCCIP isoform 2 (UniProt Q9P287) 0.021
BRD4 (UniProt O60885) 0.054
ATL2 (UniProt Q8NHH9) 0.034
BRIX1 (UniProt Q8TDN6) -0.033
ACBD6 (UniProt Q9BR61) 0.063
ABCB6 (UniProt Q9NP58) 0.014
ATG4B isoform 2 (UniProt Q9Y4P1) 0.073
ALDH18A1 (UniProt P54886) 0.071
AGPAT3 isoform 3 (UniProt Q9NRZ7) 0.04
ANKZF1 (UniProt Q9H8Y5) -0.047
AK6 (UniProt Q9Y3D8) -0.018
AP2S1 (UniProt P53680) -0.01
ACADVL isoform 3 (UniProt P49748) 0
ATP5ME (UniProt P56385) -0.051
B4GALT1 (UniProt P15291) 0.009
ALKBH5 (UniProt Q6P6C2) -0.15
ATP12A isoform 2 (UniProt P54707) 0.011
ABHD16A (UniProt O95870) -0.056
BAP1 (UniProt Q92560) -0.071
ARMC8 (UniProt Q8IUR7) -0.026
